Laboratory results taken from PubChem BioAssay AID686979 (National Center for Advancing Translational Sciences (NCATS), 2013).
“And” between values parts separate entries of the source, which are not always exact repeats. Equal values may be shown once. About 50,000 (12%) of roughly 420,000 compounds were called active. Not shown: some 26% with an inconclusive outcome. Only a selection was taken, and actives are over-represented in it overall. Unmarked numbers belong to inactive results. The call rests on the fitted dose curve; in most records, active means well fitted inhibition curve with a large enough effect; inconclusive means small, poorly fitted or top-dose-only effect; inactive means flat fitted curve, though single readings scatter.

Test: qHTS for Inhibitors of human tyrosyl-DNA phosphodiesterase 1 (TDP1): qHTS in cells in presence of CPT; further: nearly all actives have a fitted effect of over 55% in size
Conditions: chicken DT40 Tdp1-/-;hTDP1 cells + 20 nM CPT, ATP luminescence, 48 h; series mostly up to 46.2 µM; activity change, negative = growth inhibition: at the top concentration
In short: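 Cell growth measured by CellTiter-Glo luminescence after a minimum 48 h, 37 C compound exposure with 20 nM CPT in Tdp1-knockout DT40 cells stably expressing hTDP1, seeded 400/well; qHTS titration format.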
On the % scale 0 is the no-effect control and ±100 the full control effect; potency means the concentration at half of the fitted maximal effect.

| SMILES | activity change, negative = growth inhibition | Potency |
| --- | --- | --- |
| CCC(=O)OCCNc1nc(-c2ccccc2)nc2ccccc12 | -7.36% |  |
| Cc1cn(C)c(=O)n(C)c1=O | 8.57% |  |
| COc1cc(OC)cc(C(=O)NCCc2csc3nc(-c4ccccc4F)nn23)c1 | -21.4% |  |
| O=C(NC1Cc2ccccc2C1)c1cc(COc2cccc(C(F)(F)F)c2)on1 | -25.4% |  |
| O=C(O)C(c1ccccc1)N1C(=O)/C(=C\c2ccc(-c3cccc(Cl)c3)o2)SC1=S (stereo not given) | -2.25% |  |
| CC(OC(=O)c1ccc(-n2cnnn2)cc1)C(=O)NCc1ccccc1 (stereo not given) | 2.67% |  |
| COc1ccc2c(c1)c(=O)c(S(=O)(=O)c1ccc(F)cc1)cn2CC(=O)Nc1ccc(C)cc1C | 12.7% |  |
| CCCNC(=O)C1(C)CCN(Cc2csc(-c3ccc(Cl)cc3)n2)C1 (stereo not given) |  | 23.1 µM (active) |
| CC(C)Oc1ccc(CN2CCC2(C)C(=O)NCc2ccc(C(F)(F)F)cc2)cc1 (stereo not given) |  | 25.9 µM (active) |
| Cc1ccc(S(=O)(=O)N2CCCCC2)cc1NC(=O)CCNC(=O)c1ccccc1 | -16.1% |  |
| COc1ccccc1CNS(=O)(=O)c1ccc2c(c1)NC(=O)CS2 | -27.9% |  |
| O=C(Nc1ccc2nc(SCC(=O)N3CCCc4ccccc43)sc2c1)c1ccc(F)cc1 |  | 5.8 µM (active) |
| COc1cc(C(=O)N2CCOC23CCN(Cc2ccccc2)CC3)cc(OC)c1OC | -4.78% |  |
| CC(C)Oc1ccc(S(=O)(=O)N2CCOCC2)cc1NC(=O)C1CCCC1 | -10% |  |
| COC(=O)Cn1cc(C(=O)c2cccs2)c2ccccc21 | -6.42% |  |
| C=CCC1(CC=C)CCCN1C(=O)CC1C(=O)NCCN1Cc1ccccc1OC (stereo not given) | -23.7% |  |
| COc1ccc(C(=O)Nc2ccc3nc(N4CCCCC4)cc(C)c3c2)cc1OC |  | 23.1 µM (active) and 20.6 µM (active) |
| COc1cccc2c(N/N=C/c3ccco3)cc(C)nc12 | -2.9% |  |
| CCn1c2ccccc2c2cc(NC(=O)CNC)ccc21 | 1.65% |  |
| COc1ccc(Nc2ncnc3sc(-c4ccccc4)cc23)c(OC)c1 | -21.8% |  |
| CS(=O)(=O)c1ccc(-c2nnn(CC(=O)Nc3ccc4c(c3)OCCO4)n2)cc1 | -0.0542% |  |
| CCC(C)C(CO)NC(=O)/C=C/[C@H]1O[C@@H](n2cnc3c(NC(=O)c4ccccc4)ncnc32)[C@H](O)[C@@H]1O (stereo not given in full) | 3.57% |  |
| COc1ccc(C2/C(=C(/O)c3ccc4c(c3)CC(C)O4)C(=O)C(=O)N2Cc2ccncc2)cc1 (stereo not given) | 29.7% |  |
| COc1ccccc1C(=O)OCC(=O)NCCNC(=O)COC(=O)c1ccccc1OC | 4.02% |  |
| CN(CC(=O)Nc1ccc(Cl)cc1)C(=O)CNC(=O)c1ccc2ccccc2c1 | 15.8% |  |

| SMILES | activity change, negative = growth inhibition | Potency |
| --- | --- | --- |
| COc1ccc(C2C3=C(OC(C)=O)c4ccccc4C3=Nc3c2c(=O)n(C)c(=O)n3C)cc1 (stereo not given) | -17.3% |  |
| NC(=O)NC(=O)CSc1nc2cc([N+](=O)[O-])ccc2n1-c1cccc(C(F)(F)F)c1 |  | 10.3 µM (active) |
| Cc1ccc(NC(=O)Cn2cnc3c(OCc4ccccc4)ncnc32)cc1C | -10.5% |  |
| CCOC(=O)c1c(C)[nH]c(CCC(=O)NCCCN2CCN(c3cccc(Cl)c3)CC2)c1C |  | 13 µM (active) |
| Cc1c(C)c2ccc(OCC(=O)N3CCC(C(=O)O)CC3)c(C)c2oc1=O | 17.1% |  |
| CC(=O)Nc1sc2c(c1C(c1cccc(F)c1)N1CCN(CCO)CC1)CCCC2 (stereo not given) |  | 23.1 µM (active) |
| COc1ccc(C(C)=O)cc1COc1ccc(Cl)c(C)c1 |  | 10.3 µM (active) |
| Cc1ccc2c(c1)N(CC(=O)N1CCCC(C)C1)C(=O)CO2 (stereo not given) | 2.29% |  |
| CC1CCN(c2ccc3c(c2)S(=O)(=O)c2cc(C(=O)O)ccc2C3=O)CC1 | 6.79% |  |
| CCn1c(=O)c2cc(C(=O)Nc3cccc(C(C)=O)c3)sc2c2ccccc21 | -18.9% |  |
| CN1CCN(c2ncc3c(n2)CC(c2ccccc2F)CC3=O)CC1 (stereo not given) | -27.4% |  |
| CC1(C(=O)NS(=O)(=O)c2ccc(C#N)cc2)CCN1C(=O)CC1CCCC1 (stereo not given) | -5.1% |  |
| CCn1c(O)c(N=NC(=O)c2cccc(S(=O)(=O)N3CCCCC3)c2)c2ccccc21 |  | 14.6 µM (active) |
| COc1ccc(C(=O)N(C)CC(O)c2ccccc2)cc1OC1CCN(C(C)=O)CC1 (stereo not given) | -3.18% |  |
| COCCCNc1nc2ccccc2nc1NS(=O)(=O)c1ccc(F)cc1 | -6.29% |  |
| c1csc(-c2cn3c(n2)SCC3)c1 | 1.97% |  |
| Cc1ccc(/C=N/NC(=O)CSc2nc3ccccc3o2)cc1 |  | 18.4 µM (active) |
| CCN(CC)S(=O)(=O)c1ccc(NC(=O)c2cnc(C)cn2)cc1 | -2.9% |  |
| Cc1ccc(C(=O)N2CCN(C(=O)N3CCOCC3)CC2)cc1 | -0.646% |  |
| COc1ccc(C(C)=O)cc1CSc1nc2nc(C)cc(C)n2n1 | 7.35% |  |
| Cc1c(CNC2CCCCC2)c(C(=O)O)c(C)n1Cc1cccc(Cl)c1 | -21.2% |  |
| O=C(NN=Cc1ccccc1O)NN=Cc1ccccc1O |  | 4.11 µM (active) |
| Cc1cnc(C(=O)OCC(=O)Nc2ccc(Cl)cc2Cl)cn1 | -3.16% |  |
| O=S(=O)(NCc1cccnc1)c1ccc(Br)s1 | -22.4% |  |
| COc1ccccc1-c1ccnc(-n2ncc(C(=O)NCCc3ccncc3)c2C)n1 | 39.7% [at 9.04 µM] |  |
